# Reference: the supplement of paper PMC6555819
# Assays:
# Assay in all cases: PBM binding z-score (relative to random genomic background probes); higher = stronger binding; sequences stand for … in GC…GCGATTGACAGCGTAGAATGAAGG
# [1] = tested on: PPARg:RXRa DBDmut IVT, anti-RXR (DBD mutation: RXRa K156A/R161A, NR concentration 270 nM, RXRa partner concentration 90 nM)
# How it was run: (§1)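 Binding z-scores were set against random background probes. The data came from custom Agilent 4×180K protein-binding microarrays carrying double-stranded probes with 34-nt variable regions, incubated 1 h with ligand-free nuclear receptor dimers. Partner-specific antibodies detected binding, and scanned fluorescence was regression-normalized.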
# [2] = tested on: PPARg:RXRa IVT, anti-PPARg (NR concentration 270 nM, RXRa partner concentration 90 nM)
# How it was run: as §1
# [3] = tested on: PPARg DBDmut:RXRa IVT, anti-PPARg (DBD mutation: PPARg1 K132A/R137A, NR concentration 270 nM, RXRa partner concentration 90 nM)
# How it was run: as §1
# [4] = tested on: PPARg DBDmut IVT, anti-PPARg (DBD mutation: PPARg1 K132A/R137A, NR concentration 270 nM)
# How it was run: as §1
# [5] = tested on: PPARg homodimer (NR concentration 180 nM)
# How it was run: as §1
# [6] = tested on: PXR:RXRa (NR concentration 270 nM, RXRa partner concentration 90 nM)
# How it was run: as §1
# [7] = tested on: PXR homodimer (NR concentration 270 nM)
# How it was run: as §1
# [8] = tested on: RARa:RXR (NR concentration 270 nM, RXRa partner concentration 90 nM)
# How it was run: as §1
# [9] = tested on: RARa homodimer (NR concentration 270 nM)
# How it was run: as §1
# [10] = tested on: RARb:RXRa (NR concentration 270 nM, RXRa partner concentration 90 nM)
# How it was run: as §1
Sequence,PBM binding z-score [1],PBM binding z-score [2],PBM binding z-score [3],PBM binding z-score [4],PBM binding z-score [5],PBM binding z-score [6],PBM binding z-score [7],PBM binding z-score [8],PBM binding z-score [9],PBM binding z-score [10]
ATATGTAGGTTAGGTGGGGTCATTCAGACTAGGC,6.72,5.87,2.01,3.16,2.99,6.47,4.9,6.09,1.79,2.98
ATCTCTAGGTAACCAAGTTCAGCGAATGCCGAAC,3.55,2.95,1.37,0.686,0.704,2.02,1.3,1.04,0.165,1.34
CATGCAGGGTCAGCTAGGCCAGAGTAGGGACGGC,0.734,1.98,0.517,-0.095,0.728,2.2,-0.234,3.27,-0.247,4.14
CCTGCTAGGTCACTGGTCAGCTAAAGCAGCTCGC,4.87,4.51,0.683,-0.736,1.51,1.27,-0.378,2.08,-0.0661,3.92
TTACCAAGGCGAAAGGTCGTTGATGCACGCCTTG,0.0972,2.19,-0.305,-0.595,0.815,1.96,-0.0871,2.49,0.25,1.83
TCCTGTAGATCAGCAGGTTAAGAAAGCTGGCCAA,1.6,-0.214,-0.0572,-0.0553,-0.125,0.286,-0.41,0.585,-0.442,0.219
GATACAGGGTTAGCTAGAGGCCAGAGTATGGAAA,-0.257,0.231,-0.237,-1.22,0.107,0.293,-0.052,0.625,-0.595,1.07
GCTTGTAGATCAAGGTTAAGGAAGACTAAGCTAA,1.33,1.17,-0.221,0.338,0.301,0.301,-0.237,0.84,-0.272,0.798
ATCTCTAGGTAAGACTGAGTTCAGTGAAGAACGC,1.52,1.3,0.582,0.923,0.874,2.66,3.46,0.632,0.634,0.692
CCAGACAGCTGAGAAGGTAACTCAGCCTCGATTA,-0.628,-0.629,-0.497,-0.867,0.219,-0.733,0.0352,-0.488,-0.132,-1.71
TCGAGTAGGTTACCAATGGGGCACTCAGCTTTCT,3.78,3.08,-0.534,0.223,-0.453,0.0109,-0.848,0.158,-0.688,0.948
CCTCGGAGGACAACAGGAAGTCAGAGCTGCCAGA,-0.28,-0.806,-1.35,-1.22,0.0465,-0.665,-0.485,-0.454,0.0942,0.863
CGAACTAGGTCAAGGACAGAGAATCTCCGCACGC,8.21,8.28,3.36,1.6,1.59,0.886,-0.0315,1.87,0.29,3.87
GCAGACAGGTGACACGCAGGTAACTCAGGGTGGC,0.596,1.21,-0.103,-0.383,-0.125,-0.218,-0.476,0.24,-0.572,0.684
TCTAGTTGGTCACGGAGGTAACACACGACGGGTA,2.14,2.58,0.811,0.805,0.896,0.407,0.258,0.834,0.81,1.8
CCTCGAAGGACAGAAGGTCAGAGCTGTCCGCTTT,-0.0695,-0.0413,-0.921,-1.97,1.14,1.08,-0.321,1.83,0.748,3.06
GGAACGAGGGCAAAGTTGATAGGATCTGTCGACG,3.81,4.2,0.474,-0.389,0.743,1.31,0.619,1.58,0.0143,2.41
GGAAAGAGGGCAAAGTTGATAGCATCTGTCGACG,3.73,3.74,1.03,-0.31,1.67,1.77,0.468,2.25,0.527,2.77
TATACAGGCTCAAAGGCCAGAGTACGAATGTCGA,-0.518,0.865,0.383,0.281,-0.146,-0.262,-0.323,-0.258,0.14,0.95

Sequence,PBM binding z-score [1],PBM binding z-score [2],PBM binding z-score [3],PBM binding z-score [4],PBM binding z-score [5],PBM binding z-score [6],PBM binding z-score [7],PBM binding z-score [8],PBM binding z-score [9],PBM binding z-score [10]
TTACCAAGGTGAAAGGTCGTTGTTGCACGCCTTG,2.71,4.85,-0.135,0.857,1.39,3.78,0.253,5.2,-0.175,3.09
ACTATTAGTTGAGACGAGGGCAACCGATAGGTTG,0.0589,0.536,0.785,0.574,0.059,1.64,0.413,0.859,0.982,1.24
GCTAGAAGGCCATTTGGGTCACTCAATGACGGGC,1.13,1.97,-0.158,-0.532,0.149,1.19,1.2,1.08,-0.572,2.2
ACTAGCAGGCCAAGTTTGGGTGACTCAAACAAAG,0.661,0.765,-1.13,-1.09,-0.815,-0.475,-0.715,-0.198,-0.374,0.418
AATACAGGGTCATCGTAGGCCAGAGTGCGCACAG,2.61,4.22,1.07,1.13,1.9,4.97,0.782,4.82,0.464,4.48
AGAACAAGGGCACGCTGAGTTGATAGCAGAGTAG,3.07,2.72,0.166,0.443,0.00636,0.845,0.17,0.366,-0.312,2.51
ATCTCTAGGTAAAGATAGTTCGGTGAATGCAAAT,2.2,1.58,0.574,0.789,0.784,0.102,0.511,0.121,0.697,0.0855
TGTCAAAGTTCAAAGTTAACGTAAGTATCCACAC,0.374,4.24,1.16,1.99,2.65,5.04,4.24,4.46,1.12,5.12
CGAACTAGGTCAGAACCGGACAGTGAAGGATGAT,7.36,7.01,0.829,-0.265,0.564,0.339,-0.0754,0.679,-0.208,2.85
CAGCCTAGGTCAGGGCCAGTATGGGAGGAACGTT,0.702,1.59,-1.71,-1.33,0.437,0.196,-0.864,0.839,-0.701,3.43
CAAACTAGGTCACCGGAAGGTCAAAGTACGCATG,8.79,8.9,4.79,1.89,9.62,6.54,1.85,8.16,4.07,5.38
AGTCAACGTTCACTAGGTAACGTAAGATTCAGCT,2.07,2.83,0.496,0.783,-0.0596,-0.163,-0.41,-0.184,-0.305,0.64
CGTCCAAGGTCAGCAGGTCAGTGGAAGCGACGTG,2.83,3.58,-0.161,-0.183,2.96,3.57,0.377,4.3,0.462,5.23
CCTACTGGGCCAAGAAGGTCATTGATGCCGATAA,3.62,3.76,-1.15,-1.07,1.85,3.13,1.54,3.23,0.531,2.76
CCTACTGGGCCAAGGTCGTTGATCAGTCAAAGCA,3.4,3.41,-1.53,-1.31,-0.148,0.637,0.241,0.405,-0.549,1.09
GCTAGCAGCCCATTTGGGTCACTCAATGACGGGC,-0.167,0.995,-0.831,-1.56,-0.798,-0.106,-0.918,0.359,-1.15,0.893
GCAGACAAGTGAAACGCAGGTAACTCAGGGTGGC,-0.601,-0.398,-0.525,-1.2,-0.82,-0.683,-0.723,-0.207,-0.732,-1.75
TCTATTAGTTGAAGGGCAACAGACGAGTCCGTTT,2.12,0.473,0.759,0.516,1.01,0.991,0.988,0.764,1.52,1.55
TAGCCTAGGTCTTTGGGCCAGTATAGTACGCATC,-0.223,0.546,-1.01,-0.496,-0.656,-0.782,-0.961,-0.806,-0.737,-0.161
